Measured values: PubChem BioAssay AID1851 (National Center for Advancing Translational Sciences (NCATS), 2009)
Out of some 16,000 compounds screened, about 4,000 (25%) were called active. Roughly 26% stayed inconclusive and do not appear here. Calls come from the whole dose curve; as a rule, active = well fitted curve in the direction sought with a large enough effect; inconclusive = small, poorly fitted or top-dose-only effect, or effect the other way; inactive = no such curve, though single readings can be large or run the other way. These entries were drawn from the full list.

What follows are compounds tested against Cytochrome P450 2C9 (Homo sapiens) (UniProt P11712) (assay: Cytochrome panel assay with activity outcomes). Conditions: recombinant CYP, pro-luciferin dealkylation, luminescence, p450-cyp2c9; series mostly up to 57.1 µM.
% is set by controls: 0 for no effect and ±100 for the full control effect.

Cytochrome P450 2C9 (Homo sapiens), sequence (P11712 whole entry, looked up): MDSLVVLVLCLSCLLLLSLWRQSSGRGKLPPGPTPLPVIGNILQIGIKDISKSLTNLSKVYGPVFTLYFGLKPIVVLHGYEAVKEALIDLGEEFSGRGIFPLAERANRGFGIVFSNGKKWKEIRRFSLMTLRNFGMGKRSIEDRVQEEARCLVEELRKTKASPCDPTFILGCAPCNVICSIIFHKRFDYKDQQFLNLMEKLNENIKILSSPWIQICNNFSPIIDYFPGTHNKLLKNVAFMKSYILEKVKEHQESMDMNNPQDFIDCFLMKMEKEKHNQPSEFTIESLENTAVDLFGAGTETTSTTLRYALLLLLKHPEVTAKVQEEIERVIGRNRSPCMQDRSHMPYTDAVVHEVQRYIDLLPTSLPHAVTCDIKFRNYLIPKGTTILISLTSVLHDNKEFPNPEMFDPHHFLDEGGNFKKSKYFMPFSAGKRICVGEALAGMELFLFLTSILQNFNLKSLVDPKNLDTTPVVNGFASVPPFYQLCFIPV

Row | SMILES | AC50 | activity, negative = inhibition
1 | Nc1nc2ncc(CNc3ccc(C(=O)N[C@@H](CCC(=O)O)C(=O)O)cc3)nc2c(=O)[nH]1 | inactive | 
2 | Cc1cccc2sc(NC(=O)C3c4ccccc4Oc4ccccc43)nc12 | 1.26 µM (active) | 
3 | Cn1c(=O)n(-c2ccc(Cl)cc2)c(=O)c2c3c(sc21)COC(C)(C)C3 | 10 µM (active) | 
4 | CN1CCN(c2ncc3nc(-c4cc(F)cc(F)c4)c(=O)n(CCc4ccccc4)c3n2)CC1 | inactive | 
5 | COC(=O)N1CCC2(CC1)CN(c1ccncc1)C2 | inactive | 
6 | COc1ccc(C(=O)N2CCC3(CC2)CN(C(=O)NC(C)C)C3)cc1 | inactive | 
7 | O=C(NCCNC[C@@H](O)COc1ccc(O)cc1)N1CCOCC1 | inactive | 
8 | CCCCC(=O)Nc1cc(OCC)c(NC(=O)c2ccccc2[N+](=O)[O-])cc1OCC | inactive | 
9 | O=C1Nc2ccccc2C(O)(C(=O)NCc2ccc3c(c2)OCO3)N1c1ccc(Cl)c(Cl)c1 (stereo not given) | inactive | 
10 | CC1CCC2(CC1)N=C(N)Nc1nc3ccccc3n12 (stereo not given) | inactive | 
11 | Cc1cc(N2C(=O)C(O)=C(C(=O)c3ccco3)C2c2ccc(O)cc2)no1 (stereo not given) | 11.2 µM (active) | 
12 | O=C(CCc1ccccc1)NNC(=O)c1ccco1 | inactive | 
13 | CN1CCN(c2ncc3ncc(=O)n(CCC#N)c3n2)CC1 | inactive | 
14 | Cc1cc(C(=O)N[C@H](c2ccccc2)[C@@]2(C)C[C@@H]2[C@@H](C)C(=O)Nc2ccc3ccccc3c2)n(C)n1 | 7.94 µM (active) | 
15 | CCOC(=O)C1=C(C)N=C2SC(C(=O)OC)=CC(=O)N2C1c1ccc(F)cc1 (stereo not given) | 7.08 µM (active) | 
16 | O=S(=O)(O)c1cc(N=Nc2cccc3ccccc23)c(O)c2ncccc12 |  | -11.1% [at 11.4 µM] (inactive)
17 | CC(C)=CC(=O)Nc1nnc(C(C)C)s1 | 10 µM (active) | 
18 | Clc1ccc(COc2ccccn2)cc1Cl | inactive | 
19 | c1ccc2c(CSc3nnc(-c4ccncc4)o3)cccc2c1 | 0.178 µM (active) | 
20 | CCC(=O)Nc1nonc1-c1nc2ccccc2n1N(C(=O)CC)C(=O)CC | 10 µM (active) | 
21 | CC(=O)OC[C@H]1O[C@@H](O/N=C2/[C@H]3O[C@@H]3[C@@H](O)[C@H]3[C@H]2CCn2c(=O)n(-c4ccccc4)c(=O)n23)[C@H](OC(C)=O)[C@@H](OC(C)=O)[C@@H]1OC(C)=O |  | 10.3% [at 11.4 µM] (inactive)
22 | Cc1ccc(NC(=O)C2(NC(=O)c3cccc(N4C(=O)CSC4c4ccccc4)c3)CCCCC2)cc1 (stereo not given) | 1.41 µM (active) | 
23 | Cc1cccc(OC2(c3ccccc3)OC(=O)c3ccccc32)c1C (stereo not given) | 3.16 µM (active) | 
24 | COc1cc(NC(=O)c2ccccc2)c(OC)cc1NC(=O)CN1CCN(c2ccccn2)CC1 | 3.16 µM (active) | 

Row | SMILES | AC50 | activity, negative = inhibition
25 | O=C(NNC(=O)c1cc(-c2ccc(Cl)c(Cl)c2)nc2ccccc12)Nc1ccccc1 | 4.47 µM (active) | 
26 | CCS(=O)(=O)N(C)[C@@H]1c2cc(C#N)ccc2OC(C)(C)[C@H]1O | inactive | 
27 | CC[C@H](C)[C@@H]1O[C@]2(CC[C@@H]1C)C[C@H]1C[C@H](CC=C(C)[C@@H](O[C@@H]3C[C@H](OC)[C@H](O[C@@H]4C[C@H](OC)[C@H](O)[C@H](C)O4)[C@H](C)O3)[C@@H](C)C=CC=C3CO[C@@H]4[C@@H](O)C(C)=C[C@@H](C(=O)O1)[C@]34O)O2 | inactive | 
28 | Cc1ccc(NC(=O)c2cc(Cl)nc3ccccc23)cc1 | inactive | 
29 | N=C(N)SCc1nc2ccccc2c(=O)n1-c1ccccc1Cl | 3.16 µM (active) | 
30 | CCOc1ccc(NC(=O)N2CCC(C(N)=O)(N3CCCCC3)CC2)cc1 | inactive | 
31 | Cc1ccc(C(=O)C(OC(=O)CNS(=O)(=O)c2ccccc2)c2ccccc2)cc1 (stereo not given) | 7.08 µM (active) | 
32 | O=c1c(-c2cccs2)nc2cncnc2n1Cc1ccccc1 | 1.26 µM (active) | 
33 | COc1ccc2nc3c(c([Si](C)(C)C(C)(C)C)c2c1)Cn1c-3cccc1=O | 12.6 µM (active) | 
34 | O=C(CSc1ncnc2nc[nH]c12)c1ccccc1 |  | -26.2% [at 11.4 µM] (inactive)
35 | Nc1nc(N)c2[nH]cnc2n1 (tested in a mixture with another compound) |  | -4.44% [at 11.4 µM] (inactive)
36 | O=C(c1ccc2nc3ccc(Cl)cc3c(=O)n2c1)N1CCOCC1 | inactive | 
37 | Cn1c(=O)c2c(nc(NCCNc3nc4c(c(=O)n(C)c(=O)n4C)n3C)n2C)n(C)c1=O |  | 3.94% [at 11.4 µM] (inactive)
38 | CC(C)c1ccc(N2C(=O)CC(Sc3nc4ccccc4o3)C2=O)cc1 (stereo not given) | 2.24 µM (active) | 
39 | Cc1cc(C)c(NC(=O)C(C)Sc2nnc(-c3ccco3)n2-c2ccccc2)c(C)c1 (stereo not given) | 10 µM (active) | 
40 | CN1C(=O)C[C@H](c2ccccc2)C1=O | inactive | 
41 | CCOC(=O)N1CCN(S(=O)(=O)Cc2ccccc2)CC1 | inactive | 
42 | COc1cc(/C=N\NC(=O)C2C(=O)NCC2c2ccccc2)cc(OC)c1O (stereo not given) | inactive | 
43 | CO[C@H]1COC(=O)CCC[C@@H](C)[C@H](OC)COC(=O)[C@@H](C)NC(=O)C/C=C\[C@@H]1C |  | -11.7% [at 11.4 µM] (inactive)
44 | CCNC(=O)NC1(C(=O)Nc2ccc3c(c2)OCCO3)CCCCC1 | inactive | 
45 | c1ccc2c(CC3=NCCN3)cccc2c1 |  | -5.9% [at 25.6 µM] (inactive)
46 | N#Cc1c(SCC(N)=O)nsc1SCc1ccccc1Cl | 11.2 µM (active) | 
47 | c1ccn(-c2ccc(N3CCOCC3)cc2)c1 | inactive | 
48 | CN(C(=O)CN(CCO)CC(=O)N(C)C(C)(C)Cc1ccccc1)C(C)(C)Cc1ccccc1 | inactive | 

Row | SMILES | AC50 | activity, negative = inhibition
49 | Cc1ccc(S(=O)(=O)N2CCN(C(=O)CN3CCN(C)CC3)C2)cc1 | inactive | 
50 | CC(C)N1CCN(c2ccncc2S(=O)(=O)N2CCCCC2)CC1 |  | -8.32% [at 11.4 µM] (inactive)
51 | COc1ccc2[nH]cc(CCNc3ccnc(-c4ccccc4C(F)(F)F)n3)c2c1 |  | -28.2% [at 2.29 µM] (inactive)
52 | C=CCN1CCN(c2nc3ccccc3nc2C#N)CC1 | 20 µM (active) | 
53 | NCCSc1nc2ccccc2s1 | 1.58 µM (active) | 
54 | COc1ccc(-n2c(=O)c(-c3ccccc3)nc3cnc(N4CCNCC4)nc32)cc1 | inactive | 
55 | COC(=O)C/C=C\[C@H](C)[C@H](CO)NS(=O)(=O)c1ccc(C)cc1 |  | 0.902% [at 11.4 µM] (inactive)
56 | COC(=O)N[C@H](c1ccccc1)[C@@]1(C)C[C@@H]1[C@@H](C)C(=O)Nc1ccc2ccccc2c1 | 3.98 µM (active) | 
57 | CCS(=O)(=O)c1ccc2oc(Nc3cc(C)cc(C)c3)nc2c1 | 8.91 µM (active) | 
58 | Cn1c(=O)c2[nH]c(/N=N\N3CCN(CCO)CC3)nc2n(C)c1=O |  | 4.93% [at 11.4 µM] (inactive)
59 | CC(C)Cn1c(C(C)C)nc([N+](=O)[O-])c1S(=O)(=O)c1ccc(F)cc1 | inactive | 
60 | Cc1ccc(NC(=O)CSc2nnc(-c3ccncc3)o2)cc1 | 3.55 µM (active) | 
61 | COC(=O)[C@@]1(Cc2ccc(OC)cc2)[C@H]2c3cc(C(=O)N4CCCC4)n(CCCNc4ncc(C(F)(F)F)cc4Cl)c3C[C@H]2CN1C(=O)c1ccccc1 | 7.94 µM (active) | 
62 | COc1ccc(NC(=O)CC2C(=O)N(c3cccc(OC)c3)C(=O)N2C2CCCCC2)cc1 (stereo not given) | 15.8 µM (active) | 
63 | O=c1c2c(n3cnnc3n1-c1ccccc1)-c1ccccc1CC21CCCCC1 | inactive | 
64 | CC(C)(C)NCC[C@@H](O)c1cc(C(F)(F)F)nc2c(C(F)(F)F)cccc12 |  | 3.88% [at 11.4 µM] (inactive)
65 | COCCNC(=O)c1ccc2c(c1)nc(C)n2-c1cc(OC)c(OC)c(OC)c1 | inactive | 
66 | COc1cccc(-c2cc(NCc3ccccc3)ncn2)c1 |  | -1.27% [at 2.29 µM] (inactive)
67 | Cc1ccc(SCCNC(=O)c2ccccc2)cc1 | 17.8 µM (active) | 
68 | CN(C)CCO[C@](C)(c1ccccc1)c1ccccn1 | inactive | 
69 | CC(C)COC[C@H](CN(Cc1ccccc1)c1ccccc1)N1CCCC1 | inactive | 
70 | CN(C)c1ccc(NC(=O)c2cccc(N3C(=O)C4C5C=CC(C5)C4C3=O)c2)cc1 (stereo not given) | inactive | 
71 | Cc1noc(C)c1-c1cc(Nc2ccc(F)cc2)ncn1 |  | -1.17% [at 2.29 µM] (inactive)
72 | CCn1c(-c2nonc2NC(=O)c2ccccc2)nc2ccccc21 | 0.501 µM (active) | 

Row | SMILES | AC50 | activity, negative = inhibition
73 | CCCCNC(=O)C1CC(=O)N(CCC(C)C)C1 (stereo not given) | inactive | 
74 | CC#CCCCC(=O)Nc1cc(OC)nc(OC)n1 | 11.2 µM (active) | 
75 | CS[C@@H](CC(=O)O)C(=O)O |  | -8.91% [at 11.4 µM] (inactive)
76 | CCCCCN=c1ccn(Cc2ccccc2)c2ccccc12 | 0.316 µM (active) | 
77 | CN(C)c1ccc(-c2ccc3ncnc(N4CCNCC4)c3c2)cc1 |  | 6% [at 2.29 µM] (inactive)
78 | CC(Sc1ccc2c(c1)OCCO2)C(=O)Nc1ncc(Cl)cc1Cl (stereo not given) | 3.98 µM (active) | 
79 | CC[C@H]1CC[C@H]2[C@@H]3CC=C4C[C@H](OC(C)=O)[C@@H](N)C[C@@]4(C)[C@H]3CC[C@@]12C |  | 13.7% [at 11.4 µM] (inactive)
80 | c1ccc2c(NC3CC3)nc(-c3ccoc3)nc2c1 |  | -17.7% [at 2.29 µM] (inactive)
81 | CCCN(C/C=C\I)[C@@H]1CCc2cccc(O)c2C1 | inactive | 
82 | COc1cc(NC(=O)c2cc(Cl)ccc2Cl)ccc1-c1cc2ccccc2oc1=O | 4.47 µM (active) | 
83 | NCc1ccccc1CC(=O)N[C@@H]1C(=O)N2C(C(=O)O)=C(CSc3nnnn3CC(=O)O)CS[C@@H]12 |  | -8% [at 25.6 µM] (inactive)
84 | COc1ccccc1OCCCOc1ccc([N+](=O)[O-])cc1Cl | 11.2 µM (active) | 
85 | CC(C)(C)NC[C@H](O)COc1cccc2c1CCC(=O)N2 | inactive | 
86 | COC(Cc1nnc(SC)n1-c1ccc(Cl)cc1)OC | inactive | 
87 | CC1(C)Cc2c(sc3c2C(=O)N(c2ccccc2)C2=NCCN23)CS1 | inactive | 
88 | C[N+](C)(C)c1nc(N)nc2c1ncn2[C@H]1O[C@@H](CO)[C@@H](O)[C@H]1O |  | 12.2% [at 11.4 µM] (inactive)
89 | COc1ccc(C(C(=O)NC2CCCC2)N(Cc2ccc(F)cc2)C(=O)c2ccn[nH]2)cc1OC (stereo not given) | inactive | 
90 | COc1ccc(NC(=O)N2CC[C@@]3(CCCN(C(C)=O)C3)C2)cc1 | inactive | 
91 | O=C(c1ccccc1)c1ccc(OCC(O)CN2CCN(Cc3ccccc3)CC2)cc1 (stereo not given) | 12.6 µM (active) | 
92 | N#Cc1cccc(NC(=O)N2CC[C@@]3(CCCN(C(=O)c4ccco4)C3)C2)c1 | inactive | 
93 | O=C(O)CN(CCN(CC(=O)O)CC(=O)O)CCN(CC(=O)O)CC(=O)O | inactive | 
94 | CSc1ccc2c(c1)N(CC[C@H]1CCCCN1C)c1ccccc1S2 | inactive | 
95 | O=C(NC(=S)Nc1cccc(Cl)c1N1CCCCC1)c1cccs1 | 3.98 µM (active) | 
